These results are taken from PubChem BioAssay (NCATS).

The structures appear in SMILES notation. Records with an inconclusive call do not appear. A call without a number means that no potency is given here. Calls of active or inactive are those of the source. Calls follow the shape of the dose curve; as a rule, active = well fitted inhibition curve with a large enough effect; inconclusive = small, poorly fitted or top-dose-only effect; inactive = flat fitted curve, though single readings scatter.

Calcium and integrin-binding protein 1 (Homo sapiens), sequence (Q99828 whole entry, looked up): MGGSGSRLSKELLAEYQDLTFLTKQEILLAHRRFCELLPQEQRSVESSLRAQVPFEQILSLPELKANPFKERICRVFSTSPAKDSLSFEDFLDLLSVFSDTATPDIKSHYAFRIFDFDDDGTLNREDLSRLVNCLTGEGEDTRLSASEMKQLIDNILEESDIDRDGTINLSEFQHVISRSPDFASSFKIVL

The experiment deals with Calcium and integrin-binding protein 1 (Homo sapiens) (UniProt Q99828). As to the kind of experiment: Primary qHTS for Identification of Calcium Integrin Binding Protein 1 (CIB1) Competitor (AID 1508620).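 Also: GST tagged CIB1 binding a fluorescein labelled alphaIIb integrin peptide tracer; top concentration of the series differs between compounds.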 The conditions noted are these: CIB1-GST / FITC-alphaIIb peptide fluorescence polarization; series mostly up to 114 µM. The essentials:
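Fluorescence polarization competition: CIB1-GST (1 uM final) preincubated with compound 15 min at room temperature, then FITC-labeled alphaIIb peptide (100 nM final) added for another 15 min. Polarization read at Ex 480/Em 540.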
As for `CC1CCC(=O)CC(SCC(O)C(=O)O)CCC(=O)O1` (stereo not drawn), the Potency entry was “inactive”.
In the case of `Nc1cccc(CNC(=O)c2ccc(Oc3ccc(OCc4cccc(F)c4)cc3)nc2)c1`, the Potency result is “inactive”.
Take `CC(=O)OC1CC(C)(C(=O)O)CC2C3=CC(=O)C4C5(C)CCC(OC6OC(C(=O)O)C(O)C(O)C6OC6OC(C(=O)O)C(O)C(O)C6O)C(C)(C)C5CCC4(C)C3(C)CCC12C` (stereo not drawn): the Potency entry is “inactive”.
In the case of `Cc1ccc(-c2ncccn2)c(C(=O)N2C[C@H](COc3ccc(F)cn3)CC[C@H]2C)c1` it was “inactive”; in that of `C=C1C(=O)O[C@@H]2[C@H]1CC[C@H](C)[C@]1(CCC(=O)O1)C2(C)O` (stereo partly drawn), “inactive”; in that of `CCC/C=C\C=C/CCc1cc(O)c([C@@H]2O[C@H](CO)[C@@H](O)[C@H](O)[C@H]2O)c(O)c1C(=O)OC`, “inactive”.
As for `COc1ccc(NC(=O)C2C[C@H](C)CC[C@H]2C(C)C)cc1` (stereo partly drawn), the Potency entry is “inactive”.
On to `C=C(C)C(=O)O[C@H]1/C(C=O)=C\CC/C(CO)=C/[C@H]2OC(=O)C(=C)[C@@H]2[C@@H]1OC`, for which the Potency result was “inactive”.
On to `COc1cc(C(=O)NC(=S)Nc2cccc(NC(=O)c3ccccc3)c2)cc(OC)c1OC`, for which the Potency entry was “inactive”.
Consider `C/C(=C\CCC(C)C1=CCC2(C)OC3=C(CC12)C(=O)C(O)CC3)CO` (stereo not drawn), for which the Potency entry is “inactive”.
`C=C1CC2[C@@]3(C)C=CC(=O)C(C)(C)C3=C(O)C(=O)[C@@]2(C)C2(C(=O)OC)C(=O)C(C)OC(=O)[C@@]12C` (stereo partly drawn): the Potency result is “inactive”.
Consider `COc1cc(/C=C2\CC[C@H]3COC[C@@H](c4cc(F)c(F)c(F)c4)N3C2=O)ccc1-n1cnc(C)c1`, for which the Potency entry was “inactive”.
In the case of `CC(C)NCCCn1c(Sc2cc3c(cc2I)OCO3)nc2c(N)ncnc21` it was “inactive”; in that of `O=C(NCCN1CCOCC1)c1cc2c(Oc3ccc(NC(=O)C4(C(=O)Nc5ccc(F)cc5)CC4)cc3)ccnc2[nH]1`, “inactive”.
Regarding `OC[C@H]1O[C@@H](OC/C=C/c2ccc(O)cc2)[C@H](O)[C@@H](O)[C@@H]1O`, the Potency result was “inactive”.
For the molecule `COc1cc(C[C@H]2C(=O)OC[C@@H]2Cc2ccc(OC)c(OC)c2)ccc1O`, the Potency entry is “inactive”.
As for `O=C(CN1C2=NCCN2c2ccccc21)c1ccc(-c2ccccc2)cc1`, the Potency result is “inactive”.
With `Cc1cn2c(n1)Cc1ccc(Cl)cc1C(c1ccc(N)cc1)=N2`, the Potency entry is “inactive”.
`O=C1Cc2c([nH]c3ccc(Br)cc23)-c2ncccc2N1`: the Potency entry was “inactive”.
Turning to `C=C1CC2OC(=O)C(=C)C2C(O)/C=C(\C)CCC1O` (stereo not drawn), the Potency entry was “inactive”.
For `c1ccc(-c2cnn3cc(-c4ccc(OCCN5CCOCC5)cc4)cnc23)cc1`, the Potency result was “inactive”.
As to `C=C1CC[C@@H]2[C@](C)(CO)[C@H](O)CC[C@@]2(C)[C@@H]1C/C=C1/C(=O)OCC1OC(=O)/C(=C/CO)C(O)C[C@@H]1C(=C)CC[C@@H]2[C@](C)(CO)[C@H](O)CC[C@]21C` (stereo partly drawn), the Potency result was “inactive”.
In the case of `CC(=O)OC(C)(C)/C=C/C(=O)[C@](C)(O)[C@H]1C(O)C[C@@]2(C)[C@@H]3CC=C4[C@@H](C=C(O[C@@H]5O[C@H](CO)[C@@H](O)[C@H](O)[C@H]5O)C(=O)C4(C)C)[C@]3(C)C(=O)C[C@]12C` (stereo partly drawn) it was “inactive”.
